Most compounds without a hit are left out; they make up all but 3.9% or so of the library.
FBA Mtb inh: Mtb FBA enzyme inhibitors, primary screen, biochemical, fluorescence, strain H37Rv. Fructose-bisphosphate aldolase (Mycobacterium tuberculosis (strain ATCC 25618 / H37Rv)), …. purified M. tuberculosis FBA, fluorescence read-out. inhibition, % at 1 µM. actives 2.3% (n = 360,000). AID 588726, 2011; in the data active means inhibition above about 27%;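 further: 0% = vehicle and 100% = reference inhibitor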
Target sequence (P9WQA3 whole entry, looked up): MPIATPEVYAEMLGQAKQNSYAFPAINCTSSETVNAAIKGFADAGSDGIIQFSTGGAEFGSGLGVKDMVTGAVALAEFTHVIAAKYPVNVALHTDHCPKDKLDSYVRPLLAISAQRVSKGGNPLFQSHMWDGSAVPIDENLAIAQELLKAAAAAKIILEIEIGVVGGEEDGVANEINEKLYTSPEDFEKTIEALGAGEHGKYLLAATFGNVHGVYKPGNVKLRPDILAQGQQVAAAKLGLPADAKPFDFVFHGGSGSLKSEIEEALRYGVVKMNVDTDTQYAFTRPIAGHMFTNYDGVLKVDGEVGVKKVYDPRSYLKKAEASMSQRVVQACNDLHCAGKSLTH
PrPC surface inh: inhibitors of human cell surface prion protein PrPC, primary screen, cell-based, TR-FRET. actives 0.43% (n = 370,000). AID 720596, 2013. TR-FRET read-out. inhibition, % at 13.8 µM; in the data active means inhibition above about 24%; further: 0% = median of the test wells and 100% = reference compound wells
SARS 3CLpro inh: SARS-CoV 3CLpro protease inhibitors, primary screen, biochemical, quenched FRET; Replicase polyprotein 1ab (Severe acute respiratory syndrome coronavirus), P0C6X7; recombinant SARS-CoV 3CLpro, quenched FRET peptide cleavage; inhibition, % at 6 µM; actives 0.14% (n = 290,000); in the data active means inhibition above about 12%
GDH-TPI counter: GDH-TPI coupling enzyme inhibitors, primary screen, artefact control for M. tuberculosis FBA inhibitor project, biochemical, absorbance, full deck. GDH-TPI coupled enzyme counterscreen, NADH absorbance. inhibition, % at 4.8 µM. actives 1.2% (n = 360,000). AID 588335, 2011; in the data active means inhibition above about 30%;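 further: 0% = DMSO wells and 100% = wells lacking the enzyme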
Vc quorum ag: inducers of Vibrio cholerae quorum light production without autoinducers, primary screen, BH1578 luxS cqsA deficient, single point; V. cholerae BH1578 lux reporter, luminescence, 6 h; activation, % at 18.7 µM; actives 0.16% (n = 350,000); in the data active means activation mostly above about 9.7%, no sharp cut-off
Active calls of the source: *.

Screening FC(F)(F)Oc1ccccc1C(c1nnnn1-c1ccc2c(c1)OCCO2)N1CCN(C/C=C/c2ccccc2)CC1 (stereo unspecified) returned FBA Mtb inh -2 and PrPC surface inh 3.
COc1ccc(OC)c(NC(=O)CCC(=O)Nc2nnc(C(C)C)s2)c1 was read as FBA Mtb inh 1, PrPC surface inh 1, SARS 3CLpro inh 0, GDH-TPI counter 0 and Vc quorum ag 0.
For CCOC(=O)C1=C(C)NC2=C(C(=O)CC(C)(C)C2)C1c1ccc(N(C)C)cc1 (stereo unspecified) the results were FBA Mtb inh 0, PrPC surface inh 0, SARS 3CLpro inh 4, GDH-TPI counter 3 and Vc quorum ag inactive.
For O=C(Nc1ccc2nc3n(c(=O)c2c1)CCCCC3)c1cc([N+](=O)[O-])ccc1F the results were FBA Mtb inh 4, PrPC surface inh -26, SARS 3CLpro inh 6, GDH-TPI counter 5 and Vc quorum ag 0.
Cc1c(OCC(=O)NC(Cc2ccc(Cl)cc2)C(=O)O)ccc2c3c(c(=O)oc12)CCC3 (stereo unspecified) was read as FBA Mtb inh 6, PrPC surface inh 0, SARS 3CLpro inh 7, GDH-TPI counter 7 and Vc quorum ag -1.
For CCOc1cccc(/C=N/Nc2nc(N3CCCC3)nc(N3CCCC3)n2)c1O the results were FBA Mtb inh -2, PrPC surface inh 6, SARS 3CLpro inh -1, GDH-TPI counter 5 and Vc quorum ag 0.
Screening COC(=O)Cc1c(C)c2ccc(OC(=O)c3ccco3)cc2oc1=O returned FBA Mtb inh active, PrPC surface inh -3, SARS 3CLpro inh 2, GDH-TPI counter 17 and Vc quorum ag inactive.
Cc1cc(=O)oc2cc(OCC(=O)c3ccccc3)ccc12 was read as FBA Mtb inh 5, PrPC surface inh -2, SARS 3CLpro inh -2, GDH-TPI counter 9 and Vc quorum ag 0.
`COC(=O)c1ccc(Oc2c(C)oc3c(CN4CCN(C)CC4)c(O)ccc3c2=O)cc1` gave FBA Mtb inh active, PrPC surface inh -1, SARS 3CLpro inh -4, GDH-TPI counter 22 and Vc quorum ag inactive.
Cc1cc(C)cc(C(=O)OCC(=O)Nc2ncccn2)c1 was read as FBA Mtb inh -1, PrPC surface inh -3, GDH-TPI counter 1 and Vc quorum ag inactive.
`COc1ccc(C2C3=C(CCCC3=O)Nc3nc4ccccc4n32)cc1OC` (stereo unspecified) gave SARS 3CLpro inh 2.
CC1(C)Cc2c(C#N)c(NC3CCCCC3)nc(-c3ccco3)c2CO1 was read as FBA Mtb inh 15, SARS 3CLpro inh 6, GDH-TPI counter 10 and Vc quorum ag 0.
`CC(C)n1c(=O)c2ccccc2n1Cc1cn(-c2ccccc2)nn1` gave FBA Mtb inh 120* and PrPC surface inh -9.
Screening Cc1ccc(C)c(/C(O)=C2\C(=O)C(=O)N(Cc3cccnc3)C2c2cccnc2)c1 (stereo unspecified) returned FBA Mtb inh -16, PrPC surface inh 0, SARS 3CLpro inh 0, GDH-TPI counter 37* and Vc quorum ag inactive.
`Cc1cn(CC(=O)N[C@H](C)c2cccc3ccccc23)c(=O)[nH]c1=O` gave FBA Mtb inh -1, PrPC surface inh 4, GDH-TPI counter -8 and Vc quorum ag -1.
For O=C(Nc1cccc(-c2nc3ncccc3o2)c1)c1ccccc1 the results were FBA Mtb inh 0, PrPC surface inh 10, SARS 3CLpro inh 1, GDH-TPI counter -8 and Vc quorum ag 2.
Screening COc1ccc(CCNc2oc(Cc3ccccc3)nc2C#N)cc1OC returned FBA Mtb inh -1, PrPC surface inh 6, SARS 3CLpro inh 1, GDH-TPI counter -17 and Vc quorum ag 0.
Screening Cc1c(O)c(CN2CCCC2)cc2c1oc(=O)c1ccccc12 returned FBA Mtb inh 1, PrPC surface inh -1, SARS 3CLpro inh 0, GDH-TPI counter 8 and Vc quorum ag 0.
`Cc1ccc2[nH]c3c(N4CCN(Cc5ccccc5)CC4)ncnc3c2c1` gave FBA Mtb inh 24, PrPC surface inh 29*, SARS 3CLpro inh -4, GDH-TPI counter 12 and Vc quorum ag inactive.
`Cc1sc(=NC(=O)c2ccco2)n(C)c1-c1ccc(F)cc1` gave FBA Mtb inh -2, PrPC surface inh 1, SARS 3CLpro inh 0, GDH-TPI counter 26 and Vc quorum ag inactive.
C/C(=N\Nc1ncc(Cl)cc1Cl)c1ccc(C#N)cc1 was read as FBA Mtb inh -1, PrPC surface inh 7, SARS 3CLpro inh 2, GDH-TPI counter 46* and Vc quorum ag -3.
CC(C)(C)S(=O)(=O)N1C[C@@H]2C(=C(CCO)C[C@@H]3C(=O)N(c4ccccc4)C(=O)[C@@H]32)[C@H]1CCO was read as PrPC surface inh 7.
Screening CCS(=O)(=O)Nc1ccc(-c2nc3cccnc3s2)cc1 returned FBA Mtb inh active, PrPC surface inh -8, SARS 3CLpro inh -1, GDH-TPI counter 24 and Vc quorum ag 0.
`CN(C)c1ccc(C=NCC2(O)CCOC(C)(C)C2)cc1` (stereo unspecified) gave FBA Mtb inh 2, PrPC surface inh 2, SARS 3CLpro inh -3, GDH-TPI counter 48* and Vc quorum ag inactive.
`COc1ccc(S(=O)(=O)N2CCOc3ccccc32)cc1` gave FBA Mtb inh 154*, PrPC surface inh 7, SARS 3CLpro inh -4, GDH-TPI counter -3 and Vc quorum ag inactive.
Screening Cc1oc2c(CN3CCCC3)c(O)ccc2c(=O)c1-c1ccc(Cl)cc1 returned FBA Mtb inh 86*, PrPC surface inh 0, SARS 3CLpro inh 1, GDH-TPI counter 26 and Vc quorum ag inactive.
Screening Oc1ccccc1N1CCN(CC(O)COCc2ccccc2Cl)CC1 (stereo unspecified) returned FBA Mtb inh 3, PrPC surface inh -5, SARS 3CLpro inh 1, GDH-TPI counter 5 and Vc quorum ag 0.
CCCCNC(=O)c1c(N)n(CCCOC)c2nc3ccccc3nc12 was read as FBA Mtb inh 115*, PrPC surface inh -6, SARS 3CLpro inh -4, GDH-TPI counter -1 and Vc quorum ag inactive.
Screening CCn1c(SCC(=O)N2CCCc3ccccc32)nnc1-c1cccs1 returned FBA Mtb inh 0, PrPC surface inh -9, SARS 3CLpro inh -2, GDH-TPI counter 3 and Vc quorum ag inactive.
Screening CC1(C)CC(=O)C2=C(C1)c1c(ccc3ccccc13)NC2c1ccc(OCC(=O)O)cc1 (stereo unspecified) returned FBA Mtb inh active, PrPC surface inh -10, SARS 3CLpro inh 5, GDH-TPI counter 18 and Vc quorum ag 0.
